# A number with no mark means an inactive call. Results filed as inconclusive are left out. Where a call stands in place of a potency, no number is given. Activity calls are given as the source filed them. Calls follow the shape of the dose curve; as a rule, active = well fitted curve in the direction sought with a large enough effect in the repeat runs; inconclusive = weak or mixed curves; inactive = no such curve, though single readings can be large; an effect the other way counts as inactive or inconclusive.
# Key:
# [1] = qHTS RealTime-Glo MT Cell Viability Assay in HEK293 cells - 16 hour (AID 1224872); also: nearly all actives have a fitted effect of over 50% in size; also: potency is read from the fitted curve at half-maximal effect; as to activity change, negative = cytotoxicity: top concentration of the series differs between compounds
# How it was run: (§1)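 Homogeneous bioluminescent viability format in HEK293 cells (600 cells/well). Following 5 h at 37 C/5% CO2, 23 nL compound was pintooled; the signal was measured repeatedly during 40 h incubation.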
# [2] = qHTS RealTime-Glo MT Cell Viability Assay in HepG2 cells - 8 hour (AID 1224873); also: nearly all actives have a fitted effect of over 55% in size; also: potency is read from the fitted curve at half-maximal effect
# How it was run: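 HepG2 cells mixed with RealTime-Glo MT reagents (NanoLuc plus cell-permeant prosubstrate) were seeded at 600 cells/well, incubated 5 h at 37 C/5% CO2, then pinned with compounds in DMSO; nonlytic luminescence tracked viability during 40 h treatment.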
# [3] = qHTS RealTime-Glo MT Cell Viability Assay in HEK293 cells - 40 hour (AID 1224874); conditions: RealTime-Glo luminescence; max response: active compounds read low; also: nearly all actives have a fitted effect of over 50% in size; also: potency is read from the fitted curve at half-maximal effect
# How it was run: (§2)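 Luminescence readout at each listed time point; HEK293, 600 cells/well, RealTime-Glo MT reagent added with cells; compounds pinned (23 nL in DMSO) after 5 h at 37 C; continuous culture at 37 C.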
# [4] = A CellTox Green Cytotoxicity Assay to monitor cytotoxicity in HEK293 cells - 24 hour (AID 1224875); also: nearly all actives have a fitted effect of over 45% in size; also: potency is read from the fitted curve at half-maximal effect; as to activity change: series mostly up to about 77 µM
# How it was run: (§3)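 Read-out: fluorescence of a cell-impermeant cyanine dye staining DNA of dead cells, proportional to cytotoxicity. HEK293, 600 cells/well with reagent, compound (23 nL DMSO) added after 5 h; reads at 0, 8, 16, 24, 32, 40 h.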
# [5] = A CellTox Green Cytotoxicity Assay to monitor cytotoxicity in HepG2 cells - 16 hour (AID 1224876); also: nearly all actives have a fitted effect of over 45% in size; also: potency is read from the fitted curve at half-maximal effect
# How it was run: (§4)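 HepG2, 600 cells/well premixed w/ CellTox Green; 5 h settle, 37 C/5% CO2; pintool cpd add (DMSO); 37 C, 40 h; fluorescence read at 0, 8, 16, 24, 32, 40 h.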
# [6] = qHTS RealTime-Glo MT Cell Viability Assay in HepG2 cells - 32 hour (AID 1224877); also: nearly all actives have a fitted effect of over 55% in size; also: potency is read from the fitted curve at half-maximal effect
# How it was run: (§5)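 Cell number in HepG2 cultures estimated from NanoLuc luminescence generated by metabolic reduction of a prosubstrate by living cells. The homogeneous, nonlytic format allowed repeated reads at 0, 8, 16, 24, 32 and 40 h of compound exposure.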
# [7] = A CellTox Green Cytotoxicity Assay to monitor cytotoxicity in HepG2 cells - 24 hour (AID 1224878); also: nearly all actives have a fitted effect of over 45% in size; also: potency is read from the fitted curve at half-maximal effect
# How it was run: as §4
# [8] = A CellTox Green Cytotoxicity Assay to monitor cytotoxicity in HepG2 cells - 40 hour (AID 1224879); also: nearly all actives have a fitted effect of over 40% in size; also: potency is read from the fitted curve at half-maximal effect
# How it was run: as §4
# [9] = qHTS RealTime-Glo MT Cell Viability Assay in HEK293 cells - 0 hour (AID 1224880); also: top concentration of the series differs between compounds; nearly all actives have a fitted effect of over 45% in size
# How it was run: as §2
# [10] = A CellTox Green Cytotoxicity Assay to monitor cytotoxicity in HepG2 cells - 0 hour (AID 1224882); also: nearly all actives have a fitted effect of over 35% in size
# How it was run: as §4
# [11] = A CellTox Green Cytotoxicity Assay to monitor cytotoxicity in HepG2 cells - 32 hour (AID 1224883); also: nearly all actives have a fitted effect of over 50% in size; also: potency is read from the fitted curve at half-maximal effect
# How it was run: as §4
# [12] = qHTS RealTime-Glo MT Cell Viability Assay in HepG2 cells - 16 hour (AID 1224885); also: nearly all actives have a fitted effect of over 50% in size; also: potency is read from the fitted curve at half-maximal effect
# How it was run: as §5
# [13] = qHTS RealTime-Glo MT Cell Viability Assay in HEK293 cells - 24 hour (AID 1224886); also: nearly all actives have a fitted effect of over 50% in size; also: potency is read from the fitted curve at half-maximal effect; as to activity change, negative = cytotoxicity: top concentration of the series differs between compounds
# How it was run: as §1
# [14] = qHTS RealTime-Glo MT Cell Viability Assay in HEK293 cells - 8 hour (AID 1224887); also: nearly all actives have a fitted effect of over 50% in size; also: potency is read from the fitted curve at half-maximal effect; as to activity change, negative = cytotoxicity: top concentration of the series differs between compounds
# How it was run: as §2
# [15] = A CellTox Green Cytotoxicity Assay to monitor cytotoxicity in HEK293 cells - 16 hour (AID 1224888); also: nearly all actives have a fitted effect of over 35% in size; also: potency is read from the fitted curve at half-maximal effect
# How it was run: as §3
# [16] = qHTS RealTime-Glo MT Cell Viability Assay in HepG2 cells - 0 hour (AID 1224889); also: nearly all actives have a fitted effect of over 50% in size
# How it was run: as §5
# [17] = qHTS assay to identify small molecule antagonists of the estrogen receptor alpha (ER-alpha) signaling pathway using the BG1 cell line in the presence of 0.1 nM 17-beta-estradiol - cell viability counter screen (AID 1259241); also: nearly all actives have a fitted effect of over 40% in size; also: potency is read from the fitted curve at half-maximal effect
# How it was run: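 The cell line endogenously expresses full-length ER-alpha and carries four EREs driving luciferase. Cells are cultured 5 days hormone-free, treated 22 hr with compounds and 0.1 nM estradiol, then viability is read by fluorescence.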
# [18] = A CellTox Green Cytotoxicity Assay to monitor cytotoxicity in HEK293 cells - 32 hour (AID 1224881); also: nearly all actives have a fitted effect of over 40% in size; also: potency is read from the fitted curve at half-maximal effect
# How it was run: as §3
# [19] = A CellTox Green Cytotoxicity Assay to monitor cytotoxicity in HEK293 cells - 8 hour (AID 1224884); also: nearly all actives have a fitted effect of over 35% in size; also: potency is read from the fitted curve at half-maximal effect
# How it was run: as §3
# [20] = A CellTox Green Cytotoxicity Assay to monitor cytotoxicity in HepG2 cells - 8 hour (AID 1224890); also: nearly all actives have a fitted effect of over 45% in size; also: potency is read from the fitted curve at half-maximal effect
# How it was run: as §4
compound,measurement,setting,value
CC(C)(c1cc(Br)c(O)c(Br)c1)c1cc(Br)c(O)c(Br)c1,Potency,[1],inactive
same,Potency,[2],inactive
same,max response,[3],-17.7%
same,Potency,[4],inactive
same,Potency,[5],inactive
same,Potency,[6],inactive
same,Potency,[7],inactive
same,Potency,[8],inactive
same,Potency,[9],inactive
same,Potency,[10],inactive
same,Potency,[11],inactive
same,Potency,[12],inactive
same,Potency,[13],inactive
same,Potency,[14],inactive
same,Potency,[15],inactive
same,Potency,[16],inactive
same,Potency,[17],inactive
C=CC(=C)CC/C=C(\C)CCC=C(C)C,"activity change, negative = cytotoxicity",[1],-2.14% [at 15.8 µM]
same,"viability change, negative = cytotoxic",[2],1.83% [at 15.8 µM]
same,max response,[3],-13.5%
same,activity change,[4],"0.574% [at 15.8 µM, active compounds read high]"
same,cytotoxicity increase,[5],1.01% [at 15.8 µM]
same,"activity change, negative = cytotoxic",[6],-2.56% [at 15.8 µM]
same,cytotoxicity,[7],-0.282% [at 15.8 µM]
same,cytotoxicity increase,[8],-0.316% [at 15.8 µM]
same,"activity change, negative = cytotoxicity",[9],-0.65% [at 15.8 µM]
same,cytotoxicity increase,[11],2.06% [at 15.8 µM]
same,"activity change, negative = cytotoxic",[12],1.17% [at 15.8 µM]
same,"activity change, negative = cytotoxicity",[13],-7.54% [at 15.8 µM]
same,"activity change, negative = cytotoxicity",[14],-9.22% [at 15.8 µM]
same,activity change,[15],"2.36% [at 15.8 µM, active compounds read high]"
same,"activity change, negative = cytotoxicity",[16],8.34% [at 15.8 µM]
same,"activity change, negative = cytotoxicity",[17],2.52% [at 19 µM]
CCN=C1C=CC(=C(c2ccc(N(CC)CC)cc2)c2ccc(N(CC)CC)cc2)c2ccccc21,Potency,[1],13.7 µM (active)
same,Potency,[2],19.4 µM (active)
same,Potency,[3],5.46 µM (active)
same,Potency,[4],19.4 µM (active)
same,Potency,[5],19.4 µM (active)
same,Potency,[6],19.4 µM (active)
same,Potency,[7],17.3 µM (active)
same,Potency,[8],19.4 µM (active)
same,Potency,[10],inactive
same,Potency,[11],19.4 µM (active)
same,Potency,[12],19.4 µM (active)
same,Potency,[13],7.71 µM (active)
same,Potency,[14],17.3 µM (active)
same,Potency,[15],19.4 µM (active)
same,Potency,[17],24.2 µM (active)
CCCOc1sc(C(=O)N2CCC(c3cc(CN)ccc3F)CC2)c(C)c1Br,Potency,[1],20 µM (active)
same,Potency,[2],31.8 µM (active)
same,Potency,[3],31.8 µM (active)
same,Potency,[4],22.5 µM (active)
same,Potency,[5],20 µM (active)
same,Potency,[6],22.5 µM (active)
same,Potency,[7],20 µM (active)
same,Potency,[8],15.9 µM (active)
same,Potency,[18],31.8 µM (active)
same,Potency,[10],inactive
same,Potency,[11],17.9 µM (active)
same,Potency,[19],40 µM (active)
same,Potency,[12],22.5 µM (active)
same,Potency,[13],20 µM (active)
same,Potency,[14],17.9 µM (active)
same,Potency,[15],35.7 µM (active)
same,Potency,[20],40 µM (active)
CCCCCCCCCCCCCCCC,Potency,[1],inactive
same,Potency,[2],inactive
same,max response,[3],15.7%
same,Potency,[4],inactive
same,Potency,[5],inactive
same,Potency,[6],inactive
same,Potency,[7],inactive
same,Potency,[8],inactive
same,Potency,[9],inactive
same,Potency,[10],inactive
same,Potency,[11],inactive
same,Potency,[19],inactive
same,Potency,[12],inactive
same,Potency,[13],inactive
same,Potency,[14],inactive
same,Potency,[15],inactive
same,Potency,[16],inactive
same,Potency,[20],inactive
same,Potency,[17],inactive
CC(=O)Oc1ccc(C2(c3ccc(OC(C)=O)cc3)C(=O)Nc3ccccc32)cc1,Potency,[1],inactive
same,Potency,[2],inactive
same,max response,[3],-6.95%
same,Potency,[4],inactive
same,Potency,[5],inactive
same,Potency,[7],inactive
same,Potency,[8],inactive
same,Potency,[9],inactive
same,Potency,[18],inactive
same,Potency,[10],inactive
same,Potency,[19],inactive
same,Potency,[12],inactive
same,Potency,[13],inactive
same,Potency,[14],inactive
same,Potency,[15],inactive
same,Potency,[16],inactive
same,Potency,[20],inactive
NCCCCCCNCCCCCCN,Potency,[1],inactive
same,Potency,[2],inactive
same,max response,[3],-6.12%
same,Potency,[4],inactive
same,Potency,[5],inactive
same,Potency,[7],inactive
same,Potency,[8],inactive
same,Potency,[9],inactive
same,Potency,[18],inactive
same,Potency,[10],inactive
same,Potency,[11],inactive
same,Potency,[19],inactive
same,Potency,[12],inactive
same,Potency,[13],inactive
same,Potency,[14],inactive
same,Potency,[15],inactive
same,Potency,[16],inactive
C=C/C=C/C=C/CCCCC,"activity change, negative = cytotoxicity",[1],13.8% [at 15.8 µM]
same,"viability change, negative = cytotoxic",[2],-19.2% [at 15.8 µM]
same,max response,[3],-0.0339%
same,activity change,[4],"1.62% [at 15.8 µM, active compounds read high]"
same,cytotoxicity increase,[5],-3.81% [at 15.8 µM]
same,cytotoxicity,[7],-3.54% [at 15.8 µM]
same,cytotoxicity increase,[8],-4.48% [at 15.8 µM]
same,"activity change, negative = cytotoxicity",[9],0.841% [at 15.8 µM]
same,cytotoxicity increase,[18],13.2% [at 15.8 µM]
same,cytotoxicity increase,[11],-4.15% [at 15.8 µM]
same,cytotoxicity increase,[19],-3.53% [at 15.8 µM]
same,"activity change, negative = cytotoxic",[12],-10.1% [at 15.8 µM]
same,"activity change, negative = cytotoxicity",[13],13% [at 15.8 µM]
same,"activity change, negative = cytotoxicity",[14],-1.22% [at 15.8 µM]
same,activity change,[15],"-0.0444% [at 15.8 µM, active compounds read high]"
same,"activity change, negative = cytotoxicity",[16],-16.9% [at 15.8 µM]
same,cytotoxicity increase,[20],-1.01% [at 15.8 µM]
same,"activity change, negative = cytotoxicity",[17],-4.24% [at 19 µM]
COC(=O)CC#N,Potency,[1],inactive
same,Potency,[2],inactive
same,max response,[3],9.57%
same,Potency,[4],inactive
same,Potency,[5],inactive
same,Potency,[6],inactive
same,Potency,[7],inactive
same,Potency,[8],inactive
same,Potency,[9],inactive
same,Potency,[10],inactive
same,Potency,[11],inactive
same,Potency,[19],inactive
same,Potency,[12],inactive
same,Potency,[13],inactive
same,Potency,[14],inactive
same,Potency,[15],inactive
same,Potency,[16],inactive
same,Potency,[20],inactive
same,Potency,[17],inactive
CC1(C)C(=O)N(Br)C(=O)N1Br,Potency,[1],inactive
same,Potency,[2],inactive
same,max response,[3],-1.21%
same,Potency,[4],inactive
same,Potency,[5],inactive
same,Potency,[7],inactive
same,Potency,[8],inactive
same,Potency,[9],inactive
same,Potency,[18],inactive
same,Potency,[10],inactive
same,Potency,[11],inactive
same,Potency,[19],inactive
same,Potency,[12],inactive
same,Potency,[13],inactive
same,Potency,[14],inactive
same,Potency,[15],inactive
same,Potency,[16],inactive
same,Potency,[20],inactive
same,Potency,[17],inactive
CCCCCCCCCCCCCCCCCO,"activity change, negative = cytotoxicity",[1],-0.33% [at 15.8 µM]
same,"viability change, negative = cytotoxic",[2],4.95% [at 15.8 µM]
same,max response,[3],0.671%
same,activity change,[4],"-19.9% [at 15.8 µM, active compounds read high]"
same,cytotoxicity increase,[5],1.01% [at 15.8 µM]
same,"activity change, negative = cytotoxic",[6],-2.69% [at 15.8 µM]
same,cytotoxicity,[7],1.75% [at 15.8 µM]
same,cytotoxicity increase,[8],4.05% [at 15.8 µM]
same,"activity change, negative = cytotoxicity",[9],-0.227% [at 15.8 µM]
same,cytotoxicity,[10],-1.06% [at 15.8 µM]
same,cytotoxicity increase,[11],6.48% [at 15.8 µM]
same,cytotoxicity increase,[19],-22.7% [at 15.8 µM]
same,"activity change, negative = cytotoxic",[12],1.76% [at 15.8 µM]
same,"activity change, negative = cytotoxicity",[13],0.271% [at 15.8 µM]
same,"activity change, negative = cytotoxicity",[14],2.17% [at 15.8 µM]
same,activity change,[15],"-22.1% [at 15.8 µM, active compounds read high]"
same,"activity change, negative = cytotoxicity",[16],-0.0873% [at 15.8 µM]
same,"activity change, negative = cytotoxicity",[17],-2.67% [at 19 µM]
COCC(=O)O[C@]1(CCN(C)CCCc2nc3ccccc3[nH]2)CCc2cc(F)ccc2[C@@H]1C(C)C,Potency,[1],5.35 µM (active)
same,Potency,[2],21.3 µM (active)
same,Potency,[3],6.74 µM (active)
same,Potency,[4],21.3 µM (active)
same,Potency,[5],19 µM (active)
same,Potency,[6],13.4 µM (active)
same,Potency,[7],13.4 µM (active)
same,Potency,[8],10.7 µM (active)
same,Potency,[9],inactive
same,Potency,[11],10.7 µM (active)
same,Potency,[19],inactive
same,Potency,[12],19 µM (active)
same,Potency,[13],6.01 µM (active)
same,Potency,[14],6.74 µM (active)
same,Potency,[15],23.9 µM (active)
same,Potency,[16],inactive
same,Potency,[20],23.9 µM (active)
same,Potency,[17],inactive
